# FMDV inh: antivirals against foot and mouth disease virus; FMDV antiviral cell-based qHTS; Potency, µM (doses to about 57.9 µM), for the others: at the highest dose activity change, negative = inhibition, actives largely listed as inhibitors; 1.2% of 410,000 active; AID 1159524; calls by dose curve; tested in HEK293T cells; further: read-out not given here; nearly all actives have a fitted effect of over 45% in size
# LASV entry inh: Lassa virus entry inhibition; Lassa virus pseudotype entry inhibition, cell reporter; Potency, µM (top dose mostly 37.9 µM), inactives show at the highest dose activity change, negative = inhibition, hits mostly inhibitors; 1.2% of 300,000 active; AID 540256; calls by dose curve; tested in HEK293 cells; further: nearly all actives have a fitted effect of over 50% in size
# Sm TGR block: S. mansoni TGR enzyme inhibition; Q962Y6; purified TGR, DTNB reduction, TNB absorbance 405 nm; Potency, µM (highest dose often 114 µM), for inactives: at the highest dose activity change, negative = inhibition, usual class: inhibitors; 3% of 360,000 active; AID 485364; further: nearly all actives have a fitted effect of over 60% in size
#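 TGR 20 nM + NADPH 100 uM (dispensed conc.), cpd preinc 15 min RT; start with NADPH (500 uM addition) then DTNB (15 mM addition). Kinetic TNB absorbance, 405 nm filter. Four-parameter Hill fit across titration.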
# MARV entry inh: blocks Marburg virus binding to or entry into cells; 1.8% of 300,000 active; Potency, µM (titrated, usually from 37.8 µM), for the others: top-dose activity change, negative = inhibition, most hits filed as inhibitors; Marburg virus pseudotyped entry inhibition, cell reporter; calls by dose curve; tested in HEK293 cells
# HCV inhibitor: blocks hepatitis C virus | Huh7.5.1 HCVcc-Cre infection, luciferase reporter, 44 h | Potency, µM (highest dose often 41.8 µM), without a hit: at the top dose activity change, negative = inhibition, actives largely listed as inhibitors | 3.4% of 340,000 active | AID 651820
#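 HCVcc-Cre virus at an moi near 0.5 was added right after compound to cells cultured 4 h from seeding (1,000 cells/well). Luciferase activity was determined 44 h later, 15 min after substrate addition at RT.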
# RE007 growth inh: less growth of the S. pombe RE007 Vpr strain; S. pombe RE007 Vpr strain, BacTiter-Glo ATP luminescence, 24 h; Potency, µM (titrated, usually from 92.2 µM), for the others: top-dose activity change, negative = less growth, most hits filed as inhibitors; 0.21% of 360,000 active; AID 651644; active means well fitted falling curve with a large enough effect; inconclusive means small, poorly fitted or top-dose-only effect; inactive means no such curve, though single readings can be large or run the other way; further: nearly all actives have a fitted effect of over 50% in size
#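 Fission yeast strain RE007, carrying one chromosomally integrated HIV-1 vpr copy, was seeded at OD 0.01 in PMG+AL medium with 23 nL pinned compound. After 24 h at 30 °C and 99% humidity, viability was read by BacTiter-Glo luminescence.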
# * hit, by the source's call; ? = inconclusive; . = no result given; [ ] = another dose, or the depositor's remark. The list is not random: actives were taken first. Their share in the collection is about 7.2%. Unless noted, the call rests on the fitted dose curve; in most records, active means well fitted curve in the direction sought with a large enough effect; inconclusive means small, poorly fitted or top-dose-only effect, or another doubt; inactive means no such curve, though single readings can be large; an effect the other way counts as inactive or inconclusive. On the % scale 0 is the no-effect control and ±100 the full control effect; potency means the concentration at half of the fitted maximal effect.
SMILES,FMDV inh,LASV entry inh,Sm TGR block,MARV entry inh,HCV inhibitor,RE007 growth inh
Cc1cccn2c(=O)c3cc(C(=O)NCCN4CCOCC4)c(=N)n(Cc4ccc(F)cc4)c3nc12,-3.4%,5.62µM*,-1.2%,?,?,12.2%
Cc1c(-c2nsc(NC(=O)c3cccs3)n2)nnn1-c1ccc(Cl)cc1,34.0%,-2.4%[46.1 µM],1.0%,.,.,.
O=[N+]([O-])c1c(Nc2ccccn2)cc(Cl)c2nonc12,12.6µM*,?,0.891µM*,1.3%[46.1 µM],?,8.91µM*
COc1cc(-c2nc(C(=O)NC3CCN(Cc4ccccc4)CC3)cc3c2[nH]c2ccccc23)cc(OC)c1OC,?,.,-19.5%,.,?,-4.0%
CNCc1ccccc1Sc1cc(O)ccc1O,-11.4%,?,3.55µM*,?,?,45.2%
COC(=O)Nc1ccc(S(=O)(=O)N2CCCCC2C(=O)NCc2ccco2)cc1 (configuration not stated),-1.2%,-15.1%,-8.6%,?,?,10.2%
O=C1c2cnc3nc(SCc4cccc(Cl)c4)nn3c2CC2c3ccccc3CCN12 (configuration not stated),-5.1%,-19.6%,-2.5%,-16.4%,11.2µM*,-3.2%
CC1(C(=O)NC2CCCCC2)Cc2ccccc2C(=O)N1Cc1ccc(Cl)cc1 (configuration not stated),24.7%,.,-2.1%,?,.,.
COc1ccccc1CNC(=O)COCc1cc(-c2cccs2)on1,-5.2%,11.0%[46.1 µM],2.6%,.,.,.
CC(C)N(Cc1cc2ccccc2[nH]c1=O)C(=O)c1ccco1,9.7%,5.6%[46.1 µM],28.2µM*,-3.2%[46.1 µM],4.1%,-11.8%
Cc1ccccc1C(=O)N1CCc2c(cnc(C)c2CNC(=O)c2ccc3c(c2)OCO3)C1,-16.1%,.,.,.,.,.
CNC(=O)c1cccc(NC(=O)c2ccccc2OCc2ccccc2)c1,?,-8.5%,-11.7%,-25.7%[46.1 µM],?,26.5%
COC(=O)CCCC1=CC2=C(c3ccccc3)C(=O)C(C)(OC(=O)C3CCCC3)C(=O)C2=CN1CCCCO (configuration not stated),18.1%,.,41.0%,?,18.3%,-13.5%
CN1C(=O)C2(NCCc3c2[nH]c2ccccc32)c2ccccc21 (configuration not stated),-9.7%,-2.9%,-2.8%,10.1%,3.5%,-13.1%
O=Cc1ccc(Sc2nnc(-c3ccccc3)o2)c([N+](=O)[O-])c1,0.1%,-14.4%,11.2µM*,?,-20.1%,?
O=C(COC(=O)c1cc(S(=O)(=O)N2CCCCC2)ccc1N1CCOCC1)c1ccccc1,-6.2%,-13.0%,-0.3%,?,-8.7%,9.0%
COC(=O)C1=C(C(=O)OC)[C@@H]2N(Cc3ccccc3)c3ccccc3[C@@]23C[C@@H](CO)N(C(=O)CC(C)C)C3=N1,.,.,.,-37.7%[14.2 µM],.,.
Cc1cc(-c2csc(N)n2)c(C)n1CCC(C)C,22.4µM*,13.4%,-21.7%,-16.8%,-2.4%,-9.3%
CC(=O)OC1CC(OC2C(O)CC(OC3C(O)CC(OC4CCC5(C)C(CCC6C5CCC5(C)C(C7=CC(=O)OC7)C(O)CC65O)C4)OC3C)OC2C)OC(C)C1OC1OC(CO)C(O)C(O)C1O (configuration not stated),?,?,.,0.178µM*,?,-1.0%
Cc1nnc(N/N=C/c2cc(C)n(-c3ccc(F)cc3)c2C)n1N,11.9%,7.08µM*,-30.5%,14.6µM*,?,0.4%
c1nc(N2CCOCC2)c2c3c(sc2n1)CCCC3,?,-0.1%,-1.8%,3.9%,?,-17.4%
COc1ccc(NC(=O)c2noc3c2CCC3)cc1,-35.4%,?,-22.8%,?,7.8%,39.8µM*
CNc1oc(Cc2cccc3ccccc23)nc1C#N,-9.7%,-0.9%,-23.0%,-11.5%,-3.3%,13.1%
COc1cc(C2C3=C(CC(c4ccco4)CC3=O)Nc3ccccc3N2C(C)=O)cc(OC)c1OC (configuration not stated),42.6%,0.9%,79.4µM*,-7.7%,6.6%,-13.8%
CCOc1ccc(OCC)c(Nc2nc3ccc(Cl)cc3n3cnnc23)c1,-29.4%,8.0%[46.1 µM],10.1%,?,.,.
CCOc1ccc(NC(=O)c2ccc3c(c2)OCCO3)cc1S(=O)(=O)N(CC)CC,-5.4%,.,4.4%,.,2.82µM*,1.0%
